This is a sample that favours compounds with a hit; in the whole collection about 7.4% have one here.
CRE-bla Fsk – Cell signaling CRE-BLA (Fsk stim). Potency, µM (doses to about 38.2 µM), for inactives: top-dose activity change, negative = inhibition, actives largely listed as activators. CHO CRE-bla reporter (cAMP response element driving beta-lactamase), forskolin EC10, beta-lactamase ratio. 2.5% of 71,000 active; active = well fitted activation curve with a large enough effect in the signal ratio, with a control signal flat, not every such curve was filed as active; inconclusive = small, poorly fitted or top-dose-only effect, or effect the other way, or a change in a side signal; the % refers to the signal ratio; note: % of control where 0% means no effect
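Beta-lactamase reporter under a cAMP responsive element in CHO cells; compounds tested in titration series against EC10 NKH 477, 3 h at 37 °C. Read-out: CCF4 FRET ratio 460nm/530nm (excitation 405nm) giving %Activity, fitted to AC50.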
TSHR agonist – qHTS Assay for Agonists of the Thyroid Stimulating Hormone Receptor; Thyrotropin receptor (Homo sapiens), P16473; HEK293-CNG-TSHR cells (CNG channel as cAMP sensor), membrane potential dye, cAMP; Potency, µM (series often up to 57.1 µM), inactives show top-dose activation, actives largely listed as activators; 0.48% of 73,000 active; active = well fitted activation curve with a large enough effect in the main read-out, with a control signal flat, not every such curve was filed as active; inconclusive = small, poorly fitted or top-dose-only effect, or a change in a side signal; inactive = no such curve, though single readings can be large or run the other way; % of control where 0% means no effect;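 note: the control signal comes from parental cells without the receptor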
Target sequence (P16473 whole entry, looked up): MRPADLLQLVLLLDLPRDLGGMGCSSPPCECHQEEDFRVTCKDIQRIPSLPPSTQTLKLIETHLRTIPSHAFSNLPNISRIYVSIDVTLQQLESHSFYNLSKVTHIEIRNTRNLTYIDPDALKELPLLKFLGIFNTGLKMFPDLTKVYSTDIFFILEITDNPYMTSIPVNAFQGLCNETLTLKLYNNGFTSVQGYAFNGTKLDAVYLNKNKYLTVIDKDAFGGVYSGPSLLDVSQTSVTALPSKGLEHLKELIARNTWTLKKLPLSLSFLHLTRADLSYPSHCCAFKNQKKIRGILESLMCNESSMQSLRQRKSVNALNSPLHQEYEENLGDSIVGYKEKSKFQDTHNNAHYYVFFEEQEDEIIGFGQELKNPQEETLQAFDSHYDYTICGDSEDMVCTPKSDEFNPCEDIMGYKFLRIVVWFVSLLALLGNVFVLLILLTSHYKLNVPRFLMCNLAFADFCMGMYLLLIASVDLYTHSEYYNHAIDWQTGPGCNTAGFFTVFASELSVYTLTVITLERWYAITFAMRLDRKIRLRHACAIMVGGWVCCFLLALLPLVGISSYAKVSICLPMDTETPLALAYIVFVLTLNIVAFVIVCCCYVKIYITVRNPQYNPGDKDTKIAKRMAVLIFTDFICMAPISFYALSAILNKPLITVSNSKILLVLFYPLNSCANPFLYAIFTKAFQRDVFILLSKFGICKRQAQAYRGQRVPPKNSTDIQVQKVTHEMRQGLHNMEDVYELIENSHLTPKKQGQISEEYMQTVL
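HEK 293 cells stably expressing TSHR and a modified CNG channel, with CNG-only parental cells as counterscreen, were preloaded 60 min at room temperature with membrane potential dye containing 100 uM RO 20-1724. Compound exposure was 30 min, and depolarization was read as fluorescence at 590 nm.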
Tau fil binding – qHTS Assay for Tau Filament Binding. Potency, µM (top dose mostly 57.1 µM), for the others: top-dose activity change, negative = inhibition. 2% of 71,000 active. AID 596, 2007. recombinant tau filaments, thioflavin S fluorescence, 15 h; filaments grown with octadecylsulfate alongside compound;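 note: % is set by controls: 0 for no effect and ±100 for the full control effect; actives lower thioflavin S fluorescence by blocking filaments or displacing dye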
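Quantitative HTS: thioflavine S signal from ODS-induced tau filaments, excited at 450 nm, emission 510 nm. Conditions: 1 uM tau, 30 uM ODS, 15 h at 37 C, pH 7.4.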
HEK293 cAMP cs – qHTS Assay for Agonists of the Thyroid Stimulating Hormone Receptor: Activators of Intracellular cAMP Concentrations in Parental HEK 293. parental HEK293 CNG cAMP sensor, membrane potential fluorescence. Potency, µM (doses to about 57.1 µM), inactives show at the top dose activation, actives largely listed as activators. 2.5% of 73,000 active; note: % of control where 0% means no effect; nearly all actives have a fitted effect of over 55% in size
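Counterscreen for endogenous-receptor signalling: CNG-channel HEK 293 cells report cAMP rise by membrane depolarization. After 60 min dye equilibration with 100 uM RO 20-1724, compounds incubated 30 min before bottom-read fluorescence at 590 nm.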
ERK AVP inh – qHTS Assay for Inhibitors of the ERK Signaling Pathway using a Homogeneous Screening Assay; AID 995, 2007; Potency, µM (series often up to 57.5 µM), for the others: at the highest dose activity, negative = inhibition, usual class: inhibitors; HEK293-V1b, vasopressin-stimulated pERK AlphaScreen; 0.99% of 72,000 active; note: % is set by controls: 0 for no effect and ±100 for the full control effect; nearly all actives have a fitted effect of over 55% in size
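qHTS, compounds titrated on V1b-expressing HEK293 cells. Preincubation 30 min at 37C, vasopressin 25 nM for 5 min, lysis 10 min, bead incubation 5 hr at room temperature.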
The depositor's hits bear a star; ? = inconclusive; · = not tested or not shown; [ ] = another dose, or the depositor's remark. Unless noted, calls come from the whole dose curve; as a rule, active = well fitted curve in the direction sought with a large enough effect; inconclusive = small, poorly fitted or top-dose-only effect, or another doubt; inactive = no such curve, though single readings can be large; an effect the other way counts as inactive or inconclusive. Potency is the fitted concentration of half-maximal effect.

SMILES | CRE-bla Fsk | TSHR agonist | Tau fil binding | HEK293 cAMP cs | ERK AVP inh
COc1ccc(C(C)=O)cc1COC(=O)c1ccc2c(c1)OCO2 | ? | ? | 25% | 32µM* | 25%
Cc1cc(NC(=O)CSc2nc(-c3cccs3)cc(C(F)(F)F)n2)no1 | 3.2µM* | 9% | 128% | 18% | -5%
O=C(O)[C@@H]1[C@@H](C(=O)Nc2ncccn2)[C@@H]2C=C[C@@H]1O2 | 8%[7.6 µM] | -1%[11.4 µM] | 7%[11.4 µM] | -3%[11.4 µM] | 6%[11.5 µM]
COc1cc2c(C)nc3onc(-c4ccccc4)c3c2cc1OC | ? | 26% | 12% | 3% | -27%
CN1CCC[C@H](C(=O)OCC(=O)[C@]2(O)CC[C@@H]3[C@H]4CCC5=CC(=O)CC[C@@]5(C)[C@H]4[C@@H](O)C[C@]32C)C1 | -3%[7.6 µM] | -5%[11.4 µM] | -3%[11.4 µM] | -3%[11.4 µM] | 4%[11.5 µM]
Cc1ccc(C)c(C(=N)c2ccccc2Cc2ccccc2)c1 | 9%[7.6 µM] | · | -5%[11.4 µM] | 21%[11.4 µM] | -3%[11.5 µM]
Cc1oc(C)c2c(=O)ccc3c(c12)OC(N)=C(C#N)C3c1ccccc1 (configuration not stated) | 0.25µM* | 20% | 166% | 7% | -16%
O=C(c1ccncc1)N1CCC2(CC1)CN(c1ccccn1)C2 | -7% | ? | -10% | 7.9µM* | -20%
O=C(O)C(Cc1cccs1)C(=O)O | 15%[7.6 µM] | 1%[11.4 µM] | 7%[11.4 µM] | -3%[11.4 µM] | 2%[11.5 µM]
O=C(Nc1ccccc1N1CCN(C(=O)c2ccc(Cl)cc2)CC1)c1cc2ccccc2o1 | ? | ? | 28% | ? | -8%
COCc1[nH]nc2c1C(c1ccsc1)C(C#N)=C(N)O2 (configuration not stated) | -12% | 7% | 6% | 4% | ?
Cc1cccc(NC(=O)c2sc3nc(-c4ccc(F)cc4)cn3c2C)n1 | ? | ? | 141% | 20µM* | 25%
CCNc1ncc2nc(-c3ccc(F)cc3)c(=O)n(CCOC)c2n1 | ? | 6% | 15% | 9% | -20%
CCOc1ccc(Nc2cc(C)nc(N3CCOCC3)n2)cc1 | -4% | 3% | -10% | 5% | 14%
O=C(CSc1ncnc2c1oc1ccccc12)N1CCCc2ccccc21 | ? | ? | 6% | 32µM* | ?
COC(=O)c1cc2sccc2n1CC(=O)Nc1cccc(SC)c1 | -10% | ? | 42% | 25µM* | -2%
Nc1ccc(F)cc1F | -6% | -5% | -1% | 28% | -1%
N#Cc1c(NC(=O)CSc2ncn(-c3ccccc3)n2)sc2c1CCCC2 | ? | 3% | 5% | 0% | -7%
COc1ccc(CCNc2oc(-c3ccccc3OC)nc2C#N)cc1 | ? | 2% | 19% | 6% | -21%
c1cncc(-c2csc(NCc3ccco3)n2)c1 | · | -2% | · | 11% | ·
C=CCCC/C=C(/C)C(OCc1ccc(OC)cc1)C(CC/C=C(\C)C(N)=O)OC (configuration not stated) | · | 7%[11.4 µM] | · | 7%[11.4 µM] | 14%[11.5 µM]
CCOC(=O)c1c(NC(=O)c2cccs2)sc(C)c1CC | 13µM* | · | 68% | 15% | 66%
COc1ccc(CNC(=O)NCc2ccc(OC)c(OC)c2)cc1OC | -1% | 5% | -10% | 2% | -3%
CC[C@@]1(O)C(=O)COc2c1cc1n(c2=O)Cc2c-1nc1cccc(C(C)C)c1c2[Si](C)(C)C | 13µM* | · | -24% | 30% | -1%
CCn1c(N2CCN(CC(=O)c3c[nH]c4ccccc34)CC2)nc2c1c(=O)[nH]c(=O)n2C | 28% | 0% | -1% | -4% | -3%
SMILES | CRE-bla Fsk | TSHR agonist | Tau fil binding | HEK293 cAMP cs | ERK AVP inh
CN(C)c1ccc(-c2nc(Nc3ccncc3)c3ccccc3n2)cc1 | 1.3µM* | ? | 10µM* | -49% | 16µM*
[O-][n+]1c(CN2CCCCC2)nc2cccc3c2c1-c1ccccc1-3 | -10%[7.6 µM] | 3%[11.4 µM] | 0%[11.4 µM] | -4%[11.4 µM] | 20%[11.5 µM]
CCN(CC)[C@@H](C)CN1c2ccccc2Sc2ccccc21 | -8%[17.1 µM] | -9%[25.6 µM] | ? | 11%[25.6 µM] | 1%[25.7 µM]
O=S(=O)(c1ccc2c(c1)OCCO2)N(Cc1ccc(F)cc1)Cc1nnc(-c2cccs2)o1 | ? | ? | 16% | 2µM* | 25%
O=C1c2ccccc2C(Nc2ccc3c(c2)OCCO3)N1Cc1ccccc1 (configuration not stated) | -17% | 32% | 20µM* | 8% | ·
OCCCCNc1cccc2ccccc12 | 2% | ? | 25µM* | ? | 11%

High-throughput results as filed in PubChem.
